# In PubChem BioAssay AID1042 (National Center for Advancing Translational Sciences (NCATS), 2008):
# Inconclusive results are not listed. Unmarked numbers belong to inactive results.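 How the source made its calls: active means raised CDH13 expression over DMSO controls, judged by fold change in triplicate runs, no set cutoff; inconclusive means doubtful CDH13 rise, criteria not stated; inactive means no rise, falls in expression ignored.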
# Assay: CDH13 Derepression/Induction Secondary Assay for qHTS Assay for Epigenetic Modulators
# Conditions: H358 cells, CDH13 mRNA qPCR, 72 h; hits give high values
# Text: NIH Molecular Libraries Screening Centers Network [MLSCN] NIH Chemical Genomics Center [NCGC] MLSCN Grant: 1 X01 MH079860-01 Assay Provider: Elisabeth D. Martinez, University of Texas SW Medical Center NCGC Assay Overview: This secondary assay characterizes selected actives identified in the qHTS of the Locus Derepression (LDR) assay (PubChem AID 597). The LDR assay detects the derepression of a GFP reporter that is stably integrated in a region of the genome of murine c127i mammary cells that is presumably silenced. Compounds that cause derepression of the locus to express GFP are identified by enumerating GFP positive cells using a laser-scanning microplate cytometer. Selected LDR actives were assayed for the induction of CDH13 gene expression, a gene silenced by methylation of its promoter. […]
# NCGC Assay Protocol Summary Exponentially growing H358 non-small cell lung cancer cells were treated daily with fresh media containing the indicated concentrations of compounds for 72 hr. Cellular RNA was extracted, quantified, DNAse treated and reverse transcribed. The resulting cDNA was amplified in TaqMan real time quantitative PCR assays (Applied Biosystems) containing validated primers specific for CDH13 (Hs00169908.m1). […] Gene expression was measured by fold-induction over control DMSO-treated samples (36-37 average cycle time). […]
smiles,measurement,value
CN1CSC(=S)N(C)C1,fold change,1
